THP-1 cell loss data for 25 compounds are collected here from the supplement of paper PMC7530171.

Structures can show the parent of a compound that is named as a salt. ± gives the standard deviation.

The subject of this test is THP-1. Put plainly: THP-1 cell loss relative to DMSO control; higher = more host cell loss (toxicity); extreme values may be limits of the assay. The note with it: 10 µM; 4 days; infection: M. tuberculosis H37Rv. How it is done:
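OICR kinase inhibitor library screened in duplicate at 10 uM against M. tuberculosis-infected THP-1 macrophages, 4 days at 37 C. THP-1 cell loss (cytotoxicity or loss of adherence) was quantified from Hoechst-stained nuclei counts by high-content imaging and normalised to the 1% DMSO control; 100 = complete loss of host cells.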
Take `COc1cc(OC)c(C=C2C(=O)Nc3ccccc32)c(OC)c1`: the THP-1 cell loss stood at 45.3 ± 6.7%. On to `CN1CCC(COc2cnc(-c3cccc(Cn4nc(-c5cccc(C#N)c5)ccc4=O)c3)nc2)CC1`, for which the THP-1 cell loss turned out to be 90.4 ± 14%. The compound `COc1nccc(-c2c(-c3ccc(F)cc3)ncn2C2CCNCC2)n1` showed a THP-1 cell loss of 4.97 ± 0.45%. In the case of `O=C1Nc2ccc(I)cc2/C1=C/c1cc(Br)c(O)c(Br)c1`, the THP-1 cell loss came to 20.5 ± 16%. As to `O=C1NC(=O)/C(=C/c2ccc3c(c2)OC(F)(F)O3)S1`, the THP-1 cell loss is 7.44 ± 3.3%. `O=c1c(O)c(-c2ccc(O)c(O)c2)oc2cc(O)cc(O)c12` [Quercetin] returned a THP-1 cell loss of 12.8 ± 2.6%. In turn, `COc1cc2ncnc(Nc3cccc(Cl)c3)c2cc1OC` [Tyrphostin AG 1478 mesylate] returned a THP-1 cell loss of 41.5 ± 9.7%. The same measure for `Cc1ccc(NC(=O)c2cccc(N(C)C)c2)cc1NC(=O)c1ccc(O)cc1`: 3.71 ± 3.8%.

`CC(=O)c1ccc(N2CCOCC2)cc1O` showed a THP-1 cell loss of 16.46 ± 0.081%. With `CCn1c(-c2nonc2N)nc2c(C#CC(C)(C)O)ncc(OC[C@H]3CCCNC3)c21`, the THP-1 cell loss came out at 15.8 ± 3.6%. In the case of `Cc1cc(C(C)Nc2ccccc2)c2nc(N3CCOCC3)cc(=O)n2c1` (stereo not given), the THP-1 cell loss amounted to 10.5 ± 5.8%. Consider `COc1cccc(-c2cc(=O)c3ccccc3o2)c1N`, for which the THP-1 cell loss is 26.7 ± 35%. For `C[C@]1(O)C[C@@H](c2nc(-c3ccc4ccc(-c5ccccc5)nc4c3)c3c(N)nccn32)C1`, the THP-1 cell loss is 38.5 ± 4%. The compound `Cc1cccc(-c2[nH]c(C(C)(C)C)nc2-c2ccc3c(c2)OCO3)n1` gave a THP-1 cell loss of 74 ± 1.8%.

Compound `CN1C(=O)C(Cc2c[nH]c3ccccc23)NC1=S` (stereo not given) [Necrostatin-1] displayed a THP-1 cell loss of 2.6 ± 3.7%. Turning to `NC1(c2ccc(-c3nc4ccn5c(=O)[nH]nc5c4cc3-c3ccccc3)cc2)CCC1`, the THP-1 cell loss is 34.3 ± 6.7%. Next, `O=C(NC1CCNCC1)c1n[nH]cc1NC(=O)c1c(Cl)cccc1Cl`: 90.2 ± 14%; `Nc1ncnc(Nc2ccc(OCc3ccccc3)c(Cl)c2)c1/C=N/OCCN1CCOCC1`: 38.7 ± 4.5%; `CN(C)C/C=C/C(=O)Nc1cc2c(Nc3ccc(F)c(Cl)c3)ncnc2cc1O[C@H]1CCOC1`: 77.6 ± 2.9%. As for `O=C(O)c1ccc2c3c1cccc3c(=O)n1c3ccccc3nc21` [STO-609 acetic acid], the THP-1 cell loss amounted to 35.7 ± 5.5%. In turn, `COc1cc(Nc2ncc(F)c(Nc3ccc4c(n3)N(COP(=O)(O)O)C(=O)C(C)(C)O4)n2)cc(OC)c1OC` showed a THP-1 cell loss of 59.6 ± 57%. Turning to `CC[C@H](Nc1ncnc2[nH]cnc12)c1nc2cccc(F)c2c(=O)n1-c1ccccc1`, the THP-1 cell loss is 35.9 ± 6.3%. As for `COc1cc2ncnc(Nc3ccc(O)cc3)c2cc1OC` [Janex-1], the THP-1 cell loss came to 10.7 ± 0.54%. The compound `COc1cc(F)c(F)c(Nc2ccc(I)cc2F)c1NS(=O)(=O)C1(C[C@H](O)CO)CC1` showed a THP-1 cell loss of 84.9 ± 1%.

For `Cc1cc(F)c(Nc2ncnc3cc(OCc4ccccc4)ccc23)cc1O`, the THP-1 cell loss was 5.29 ± 7.5%.
